Assay outcomes (PubChem BioAssay)
HT1080NT lethal – kills 2HG-producing HT-1080-NT fibrosarcoma cells | HT-1080-NT fibrosarcoma viability, CellTiter-Glo ATP luminescence, 48 h | Potency, µM (series often up to 46.1 µM), usual class: cytotoxic | 1.6% of 360,000 active | AID 686970;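 further: NT is the 2HG producing partner of a matched IDH1 knockdown line; nearly all actives have a fitted effect of over 55% in size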
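Viability of the 2HG-overproducing fibrosarcoma line after 48 hours of compound exposure at 37 degrees C was determined by luminescence with CellTiter-Glo, and concentration-effect curves were then fitted and categorized.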
KB-3-1 cytotox – KB-3-1 parental cell cytotoxicity; AID 1347075; 1.4% of 400,000 active; Potency, µM (top dose mostly 46.1 µM), most hits filed as cytotoxic; KB-3-1 viability, CellTiter-Glo ATP luminescence, 72 h; further: nearly all actives have a fitted effect of over 60% in size
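72 h, 37 °C compound treatment of KB-3-1 parental cells; CellTiter-Glo added, 10 min, luminescence read. Data corrected against DMSO-only plates and normalized before curve fitting.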
SW480 rereplic – induces DNA re-replication in SW480 colon adenocarcinoma cells; SW480 DNA re-replication, Hoechst DNA content imaging, 48 h; Potency, µM (highest dose often 46.1 µM), usual class: activators; 1.8% of 340,000 active; AID 624297; further: nearly all actives have a fitted effect of over 55% in size
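Per well, 250 cells were exposed to pinned compound for 48 hr. Nuclear DNA was visualised with Hoechst (40 min, 37 C) and total object intensity recorded by fluorescence scanning.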
KB-V1 MDR tox – kills drug-selected multidrug resistant KB-V1 cells; KB-V1 MDR cells viability, CellTiter-Glo, 72 h; AID 1347076; 3.4% of 400,000 active; Potency, µM (series often up to 46.1 µM), hits mostly cytotoxic; further: nearly all actives have a fitted effect of over 60% in size
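Readout: CellTiter-Glo luminescence, 10 min after addition. Cells: KB-V1 MDR subline, 72 h at 37 degrees C with compound. Analysis: corrected, normalized data fitted to concentration-effect curves.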
HT1080 IDH1KD tx – HT-1080 IDH1 knockdown cell toxicity (counter line) | HT-1080 IDH1 knockdown viability, ATP luminescence, 48 h | Potency, µM (doses to about 46.1 µM), hits mostly cytotoxic | 2% of 360,000 active
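Knockdown cells (IDH1KD HT-1080) received compounds 2 h after plating at 750 cells/well and were kept 48 h at 37 °C in 5% FBS RPMI. A CellTiter-Glo luminescence read gave % activity for curve fitting.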
MCF10A rerep – induces DNA re-replication in MCF 10a normal breast cells | MCF 10A DNA re-replication, Hoechst nuclear intensity, 48 h | Potency, µM (doses to about 46.1 µM), hits mostly activators | 2.9% of 350,000 active; further: nearly all actives have a fitted effect of over 50% in size
A number is an active result; . = inactive; ? = inconclusive; / = no result given; ! = not confirmed by another sample; [ ] = another dose, or the depositor's remark. An excerpt weighted towards active compounds, which were near 8% of everything screened. The call rests on the fitted dose curve; in most records, active means well fitted curve in the direction sought with a large enough effect; inconclusive means small, poorly fitted or top-dose-only effect, or another doubt; inactive means no such curve, though single readings can be large; an effect the other way counts as inactive or inconclusive.

SMILES	HT1080NT lethal	KB-3-1 cytotox	SW480 rereplic	KB-V1 MDR tox	HT1080 IDH1KD tx	MCF10A rerep
NS(=O)(=O)c1ccc(CCNC(=O)COC(=O)Cc2ccc(Cl)cc2)cc1	.	.	/	?	.	/
CC1CCN(CC(=O)NCc2ccco2)CC1	.	.	.	.	.	.
O=C1C=C(C2CCCCC2)C(=O)c2ccccc21	.	.	?	.	.	?
CCC1CCCCN1C(=O)COc1c(Br)cc(Br)c2cccnc12 (stereo unspecified)	.	.	.	?	.	.
CCCN1CCC2(CC1)NC(C(=O)O)Cc1c2[nH]c2ccccc12 (stereo unspecified)	.	.	.	.	.	.
COc1cccc(C(=O)Nc2ccc3[nH]c(=O)[nH]c3c2)c1OC	.	1.16µM	.	0.731µM	.	.
O=C(CCOc1ccccc1)Nc1ccnn1C1CCN(Cc2ccc(CO)o2)CC1	.	.	.	.	.	.
CC(C)c1cc(Br)ccc1OCCCN1C(=O)NC(C)(C)C1=O	.	?	.	13µM	.	.
NS(=O)(=O)c1ccc(CCNC(=O)C(=O)NCC2OCCN2C(=O)c2ccc3c(c2)OCO3)cc1 (stereo unspecified)	.	.	.	.	.	.
Cc1nc(N2CCN(S(=O)(=O)c3cccc4nonc34)CC2)c2c3c(sc2n1)CCCC3	.	.	.	.	.[9.24 µM]	18.4µM
CC(=O)N[C@H]1C(O)O[C@H](CO)[C@@H](O)[C@@H]1O (stereo partly specified)	?	.	.	.	.	.
Nc1cc2nn(-c3ccccc3)nc2cc1Cl	.	.	?	?	.	18µM
COCCCNC(=O)c1cc2c(=O)n3cccc(C)c3nc2n(C(C)C)c1=N	.	.	2.82µM	.	.	?
CC(=O)/C(=N/Nc1ccccc1)N1CCOCC1	5µM	.	.	.	.	.
O=C(CCn1c(=O)c2ccccc2n(Cc2cccc(Cl)c2)c1=O)NCCc1ccccc1	/	.	/	.	/	/
COc1ccc(NS(=O)(=O)c2ccc(OC)c(NC(=O)CCC3CCCCC3)c2)cc1	.	.	.	12µM	.	.
CCOc1ccc(CCNS(=O)(=O)c2ccc(-c3ccc(=O)[nH]n3)o2)cc1OCC	.	.	?	.	.	.
Cc1ccccc1NC(=O)C(C)OC(=O)c1ccccc1C(=O)N(C)c1ccccc1 (stereo unspecified)	.	.	.	.	.	.
COc1ccc(S(=O)(=O)N2CCOCC2)cc1NC(=O)CCNC(=O)c1ccc([N+](=O)[O-])cc1	.[9.24 µM]	.	?	.	5.8µM	?
O/C(=C\c1nc2ccccc2nc1/C=C(\O)c1ccccc1)c1ccccc1	20.6µM	.	.	.	?	.
CC(=O)c1cc2c(cc1NC(=O)c1cc(C)nn1-c1ccccc1)OCO2	.	5.8µM	?	.	.	?
O=C(Nc1ccccn1)c1cc(-c2ccc(Cl)s2)nc2ccccc12	.	?	.	?	.	21µM
O=C(/C=C/c1ccc2c(c1)OCO2)NCCSCc1ccc(Cl)cc1	.	18.4µM	.	.	.	?
COc1ccc(S(=O)(=O)Cc2ccc(C(=O)NCCCN(C)c3ccccc3)o2)cc1	.	.	.	6.51µM	.	.
CCOC(=O)C1=C(C)N(c2ccc(C)cc2)C(=O)/C1=C\c1cccs1	.	.	.	?	.	.
SMILES	HT1080NT lethal	KB-3-1 cytotox	SW480 rereplic	KB-V1 MDR tox	HT1080 IDH1KD tx	MCF10A rerep
C=CCOc1ccc2oc(=O)cc(C)c2c1	.	.	.	?	.	.
CCOc1ccc(C2Nc3ccc4ccccc4c3-c3c2c(=O)oc2ccccc32)cc1 (stereo unspecified)	.	.	?	.	?	5.2µM
COc1ccc(C(C)=O)cc1COc1cccnc1[N+](=O)[O-]	.	.	?	15µM	?	?
CCOc1ccc(S(=O)(=O)NCc2cccnc2)cc1NC(=O)c1ccccc1F	.	18µM	9.2µM	?	.	13µM
CC(C)NC(=S)N1CCN(S(=O)(=O)c2cccc(C(F)(F)F)c2)CC1	.	.	.	.	.	.
Cc1onc(-c2ccccc2Cl)c1C(=O)N1CCC(C(N)=O)CC1	.	.	.	.	.	.
COc1cccc(C2C(C(N)=O)=C(C)Nc3nc(CCCO)nn32)c1OC (stereo unspecified)	.	.	.	.	.	.
Fc1ccc(C2c3cccn3CCN2C(=S)Nc2cccc(Br)c2)cc1 (stereo unspecified)	?	?	.	?	?	23.1µM
O=C(NCC1CC1(Cl)Cl)Nc1ccc(Cl)c(Cl)c1 (stereo unspecified)	18µM	?	?	?	29µM	18µM
COc1ccc(C2NC(=O)N(C)C3=C2C(=O)N(c2ccc(Br)cc2)C3)cc1 (stereo unspecified)	/	.	/	.	/	/
CC(C)OCCCNC(=O)c1cccs1	.	.	.	.	.	.
O=C(COc1ccc(Cl)cc1)NCCCNC(=O)c1cccnc1	?	.	.	.	?	.
COc1ccc(/C=N/NC(=O)CCn2cnc(-c3ccccc3)c2-c2ccccc2)cc1OC	9.2µM	6.5µM	21µM	?	8.2µM	8.2µM
COc1ccccc1N(CC(=O)NC(C)(C)C)C(=O)C1CSC(=O)C1 (stereo unspecified)	.	.	.	.	.	.
Nc1cc([N+](=O)[O-])ccc1OCc1ccccc1	.	.	.	?	.	.
C=C1[C@@H](O)[C@H](CC(C)C)N(Cc2ccccc2Br)S1(=O)=O	23µM	?	?	.	?	?
Cc1c(C(=O)N2CCc3ccccc3C2)oc2ccc(Br)cc12	.	.	.	.	.	?
CCOc1ccc2nc(NC(=O)c3cccc(-c4cc5ccccc5oc4=O)c3)sc2c1	13µM	.	16µM	?	16µM	?
COc1cc2c(cc1OC)C(=S)NC(C)(C)C2	10µM	.	?	.	?	.
CC(CCc1ccccc1)NC(=O)c1ccc(NC(=O)c2cccc(Br)c2)cc1 (stereo unspecified)	.	.	?	2.1µM	.	18µM
Cc1cccc(OCC(=O)N2CCCc3ccccc32)c1	.	.	.	.	.	.
FC(F)(F)c1ccccc1Cc1c(-c2cccc(Br)c2)nc2ccc(Cl)cn12	.	.	/	.	.	/
C=C(C)C(=O)Nc1nnc(-c2cccs2)s1	.	.	.	.	.	10.3µM
N/C(CCS(=O)(=O)c1ccc(Cl)cc1)=N\OC(=O)c1ccc(Cl)cc1	.	.	.	.	.	.
Cc1ccc(NC(=O)c2nc[nH]c2C(=O)NC2CCN(C(=O)OC(C)(C)C)CC2)cc1	.	.	.	?	.	.
